In PubChem BioAssay (NCATS) one finds Potency data, which are given here for 40 molecules.

Inconclusive results are not listed. The source made the active and inactive calls. The call rests on the fitted dose curve; in most records, active means well fitted inhibition curve with a large enough effect; inconclusive means small, poorly fitted or top-dose-only effect; inactive means no such curve, though single readings can be large or run the other way. Non-standard residues stand in square brackets, D forms with d. Residues, ends and D or L forms follow the SMILES beside them.
Potency means the concentration at half of the fitted maximal effect.

The experiment is described as follows: BET inhibitor-based combinations targeting novel dependencies in MECOM-rearranged (r) AML: HNT-34 cell line (AID 2202234). Further: nearly all actives have a fitted effect of over 35% in size. As to conditions: HNT-34 AML viability, CellTiter-Glo luminescence, 48 h; series mostly up to 46 µM. The text has this:
Ecotropic viral insertion site 1 (EVI1) is located on chromosome 3q26.2 as part of the MECOM (MDS and EVI1 complex) locus. Under normal hematopoiesis, EVI1 is a regulator of hematopoietic stem cell maintenance and self-renewal and EVI1 levels decrease as the cells differentiate. In approximately 5-10% of de novo acute myeloid leukemia (AML) EVI1 is aberrantly expressed, including Chromosomal inv(3)(q21;q26.2) or t(3;3)(q21;q26.2) alterations (MECOM-r) that account for about 50% of AML with EVI1 overexpression 31. AMLs with high levels of EVI1 have a poor prognosis and an overall survival time averaging between 10-14 months. EVI1 overexpression confers resistance in leukemia cells, highlighting the need to develop new targeted therapies for EVI1 overexpressing AMLs. Here, we performed an unbiased chemical drug screening by evaluating the single agent activity of a collection of 2,480 oncology-focused, approved and investigational drugs (NCATS Mechanism Interrogation Plates, MIPE v5.0) against a panel of seven AML cell lines. These included four MECOM-r cell-lines (AML-191, AML-194, UCSD-AML1 and HNT-34) and three non-MECOM-r AMLs (MV4-11, OCI-AML3 and SET-2). Exploiting the mechanistic redundancy built in the library, we identified target-level sensitivities in MECOM-r AML cells and relative activity as compared to other AML subtypes.
A collection of 2480 mechanistically annotated dugs (MIPE v5.0) was used to screen four 3q26.2 rearranged AML cell lines and three non-3q26.2 rearranged AML cell lines. This library purposely exploits redundancy by including multiple inhibitors of key onco-targets, while simultaneously encompassing mechanistic diversity, targeting more than 800 distinct mechanisms of action. Briefly, cells were seeded in 5 uL of growth media using a Multidrop Combi dispenser into 1536 well white polystyrene tissue culture treated plates (Corning) at a density of 500cells/well. For each cell-line, for each of the 2480 drugs in MIPE v5.0 library, an 11-point dose curve was generated via a 1536 pin-tool. Plates were incubated for 48 hr at standard incubator conditions, covered by a stainless steel gasketed lid to prevent evaporation. Cell viability was determined by luminescence based, Cell Titer Glo assay (Promega). In detail, 3 uL of Cell Titer Glo were added to each well and plates were incubated at room temperature for 15 min with a stainless-steel lid in place. Luminescence readings were taken using a Viewlux (PerkinElmer) with a 2 s exposure time per plate. Compound dose-response curves were normalized to DMSO and empty well controls on each plate. Quantitative drug activity data from dose-response curves was determined utilizing area Under the Curve (AUC) and Z-transformed AUC (Z-AUC, a mean-centering transformation applied to each individual cell-line screened).
(In general: Cellular ATP, detected with luciferase, serves as a proxy for viable cell number.)
Take `Cc1ccc(F)c(NC(=O)Nc2ccc(-c3cccc4[nH]nc(N)c34)cc2)c1`: the Potency was 26.3 µM (active). The value for `CC(=O)Nc1cc(Oc2ccc3c(nc(Nc4ccc(F)cc4F)n3C)c2C)ccn1` was 0.118 µM (active); that for `C=CC(=O)N1CCc2ccc(-n3c(=O)ccc4cnc5ccc(-c6cnn(C)c6)cc5c43)cc21` was 0.407 µM (active); that for `Cc1[nH]c(/C=C2\C(=O)Nc3ccc(F)cc32)c(C)c1C(=O)NC[C@H](O)CN1CCOCC1` was 3.72 µM (active). Then `C=CC(=O)N1CCC[C@H](n2c(=O)n(-c3ccc(Oc4ccccc4)cc3)c3c(N)ncnc32)C1`, with 16.6 µM (active). Take `CCN(CC)C(=S)SSC(=S)N(CC)CC`: the Potency was 0.332 µM (active). Regarding `CN(C)C/C=C/C(=O)Nc1ccc(C(=O)N2CCC[C@@H](Nc3ncc(Cl)c(-c4c[nH]c5ccccc45)n3)C2)cc1`, the Potency was 0.235 µM (active). Turning to `COc1ccc(Cl)c(Nc2nc3ccccc3nc2NS(=O)(=O)c2cccc(NC(=O)C(C)(C)N)c2)c1`, the Potency is 23.5 µM (active).

For `C=CC(=O)N1CC[C@@H](Oc2nc(Nc3ccc(N4CCC(N5CCN(C)CC5)CC4)cc3)c(C(N)=O)nc2CC)C1`, the Potency was 7.23 µM (active). Then `O=C(O)CC(C(=O)O)n1c(O)c(C2=c3cc(Br)ccc3=NC2=O)sc1=S` (stereo not given), with “inactive”; and `NS(=O)(=O)c1ccc(NC(=S)N2CCN(C/C=C/c3ccccc3)CC2)cc1`, with 18.6 µM (active); and `CN1CCN(C(=O)c2ccc(-c3ccc4c(C=O)c(O)ccc4c3)s2)CC1`, with 16.6 µM (active). On to `O=C1NC(=O)[C@@H](c2cn3c4c(cccc24)CCC3)[C@@H]1c1c[nH]c2ccccc12`, for which the Potency was 0.934 µM (active). Then `Cc1ccc(C(=O)OCc2ccc([C@@H](CN)C(=O)Nc3ccc4cnccc4c3)cc2)c(C)c1`, with 5.12 µM (active). Then `Cc1[nH]c(/C=C2\C(=O)Nc3ccc(S(=O)(=O)Cc4c(Cl)cccc4Cl)cc32)c(C)c1C(=O)N1CCC[C@@H]1CN1CCCC1`, with 18.6 µM (active); and `COc1cc2nc(-c3ccc(N4CCN(C)CC4)cc3)nc(NCCN3CCOCC3)c2cc1OC`, with 10.5 µM (active).

For the molecule `C=CC(=O)Nc1cccc(C)c1Nc1ncc2cc(-c3c(Cl)c(OC)cc(OC)c3Cl)ccc2n1`, the Potency is 8.33 µM (active). The value for `C=CC(=O)Nc1ccc2ncnc(Nc3ccc(OCc4cccc(F)c4)c(Cl)c3)c2c1` was 6.61 µM (active); that for `CC1=NN(c2ccc(C(=O)O)cc2)C(=O)/C1=C/c1ccc(-c2cc(C)c(C)cc2[N+](=O)[O-])o1` was “inactive”. As for `Cc1ccc(Nc2ncc3c(n2)N(C)C(=O)N(c2cc(NC(=O)c4cccc(C(F)(F)F)c4)ccc2C)C3)cn1`, the Potency was 0.0118 µM (active). On to `Nc1cc(COc2c(Cl)cc(C[C@H](N)C(=O)O)cc2Cl)c2oc(-c3ccccc3)nc2c1`, for which the Potency result is “inactive”. Then `CC(C)C[C@@H]1NC(=O)[C@@H](C(C)C)NC(=O)[C@@H]2CCCN2C(=O)[C@@H](CC(=O)O)NC(=O)[C@@H](Cc2c[nH]c3ccccc23)NC1=O` (cyclo(L[dW][dD]P[dV])), with “inactive”; and `CC[C@@]1(O)C(=O)OCc2c1cc1n(c2=O)Cc2c-1nc1ccccc1c2CCNC(C)C`, with 0.0037 µM (active); and `COc1ccc2c(c1)CC[C@@H]1[C@@H]2CC[C@]2(C)[C@@H](NCCCCCCN3C(=O)C=CC3=O)CC[C@@H]12`, with “inactive”.

Regarding `COc1cc(N2CCN(C)CC2)ccc1Nc1ncc2c(n1)N(C)c1ccccc1C(=O)N2`, the Potency was 26.3 µM (active). For `Cc1onc(-c2ccccc2)c1-c1ccc(S(N)(=O)=O)cc1`, the Potency result is “inactive”. The value for `COc1ccc(-c2cc(C(O)C3CCCCN3)c3ccccc3n2)cc1` (stereo not given) was 13.2 µM (active); that for `COc1cc([C@@H]2c3cc4c(cc3[C@@H](O[C@@H]3O[C@@H]5CO[C@@H](c6cccs6)O[C@H]5[C@H](O)[C@H]3O)[C@H]3COC(=O)[C@H]23)OCO4)cc(OC)c1O` was 0.235 µM (active). Then `Cn1cc(-c2nc(N[C@@H]3CCCC[C@@H]3N)c(F)c3c2C(=O)NC3)cn1`, with 2.35 µM (active); and `CS(=O)(=O)c1ccc([C@@H](CC2CCCC2)C(=O)Nc2nccs2)cc1`, with “inactive”; and `CNS(=O)(=O)c1ccc2c(c1)/C(=C/c1[nH]c3c(c1CCCN1CCN(C)CC1)CCCC3)C(=O)N2`, with 20.9 µM (active). Regarding `COC(=O)c1ccc([C@H]2c3[nH]c4ccccc4c3C[C@H](C(=O)OC)N2C(=O)CCl)cc1`, the Potency was 0.0934 µM (active). Turning to `O=C(Cc1ccccc1)Nc1nnc(CCSCCc2nnc(NC(=O)Cc3ccccc3)s2)s1`, the Potency entry was “inactive”. For `CN(C)N=Nc1nc[nH]c1C(N)=O`, the Potency entry is “inactive”. Then `C[C@H]1COCCN1c1cc(C2(S(=O)(=O)C3CC3)CC2)nc(-c2ccc(NC(=S)NCCO)cc2)n1`, with 0.105 µM (active); and `C[C@@H]1COCCN1c1cc(-c2ccnn2C)c2ccnc(-c3ccn[nH]3)c2n1`, with 0.296 µM (active); and `CC1=C2C[C@H]3[C@@H](CC[C@@H]4C[C@H](NS(C)(=O)=O)CC[C@@]43C)[C@@H]2CC[C@@]2(C1)O[C@@H]1C[C@H](C)CN[C@H]1[C@H]2C`, with 16.6 µM (active). Then `C=C1C(=CC=C2CCC[C@]3(C)[C@@H]([C@H](C)C=C[C@H](C)C(C)C)CC[C@@H]23)C[C@@H](O)C[C@@H]1O`, with 18.6 µM (active); and `Cc1ccc(Sc2ccccc2N2CCNCC2)c(C)c1`, with 16.6 µM (active). As for `C=C[C@H]1CN2CCC1C[C@@H]2C(O)c1ccnc2ccc(OC)cc12` (stereo not given in full), the Potency entry is “inactive”.
